Experimental data: PubChem BioAssay (NCI)
Compounds without any hit were thinned out: in the full panel of roughly 79,000, 15% have a hit. Active and inactive are the calls of the source. No stated cut-off is given here; in the data, active means growth inhibition above about 70%; inactive means the rest.

Columns and labels:
[1] = NCI Yeast Anticancer Drug Screen. Data for the wt1 strain (AID 149);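 further: 0% = growth of vehicle-treated wt1 cultures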; conditions: S. cerevisiae wt1 strain (SPY 50644) growth inhibition, stronger effect = higher value
How it was run: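 Readout: yeast growth inhibition, normalised to vehicle controls, in the wt1 strain exposed to test compounds.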

[2] = NCI Yeast Anticancer Drug Screen. Data for the rad50EPP+ strain (AID 151);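 further: 0% = growth of vehicle-treated control cultures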; conditions: S. cerevisiae rad50 mutant strain, stronger effect = higher value
How it was run: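 Yeast strain carrying rad50 alteration (rad50EPP+) exposed to compounds; growth inhibition measured relative to vehicle-treated controls.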

[3] = NCI Yeast Anticancer Drug Screen. Data for the mgt1 strain (AID 153); conditions: S. cerevisiae mgt1 mutant growth inhibition, stronger effect = higher value
How it was run: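 Yeast mgt1 strain (DNA repair/cell-cycle alteration panel) exposed to compounds; growth inhibition measured relative to vehicle-treated controls.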

[4] = NCI Yeast Anticancer Drug Screen. Data for the rad50 strain (AID 155);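 further: 0% = growth of vehicle-only cultures of the same strain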; conditions: S. cerevisiae rad50 strain growth inhibition, stronger effect = higher value
How it was run: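 Compounds were tested on a yeast strain with an engineered DNA damage repair alteration; the reported value is growth inhibition normalised to vehicle treatment.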

[5] = NCI Yeast Anticancer Drug Screen. Data for the mec2-1 strain (AID 157); conditions: S. cerevisiae mec2-1 strain, stronger effect = higher value
How it was run: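 mec2-1 yeast strain, carrying an alteration in DNA damage repair or cell cycle control, was exposed to compounds; growth inhibition was measured relative to vehicle-treated controls.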

[6] = NCI Yeast Anticancer Drug Screen. Data for the sgs1 mgt1 strain (AID 161);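 further: 0% = growth of cultures given vehicle only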; conditions: S. cerevisiae sgs1 mgt1 strain, stronger effect = higher value
How it was run: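 Percent growth inhibition was derived by comparing compound-exposed mutant yeast with vehicle-exposed cultures. The strain carries alterations in DNA damage repair.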

[7] = NCI Yeast Anticancer Drug Screen. Data for the CLN2oe strain (AID 163);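 further: 0% = growth of vehicle-only control cultures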; conditions: S. cerevisiae CLN2oe strain, stronger effect = higher value
How it was run: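 Yeast cells carrying a defined cell-cycle control alteration were exposed to test compounds. Growth inhibition was scored against vehicle-treated control cultures.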

[8] = NCI Yeast Anticancer Drug Screen. Data for the cln2 rad14 strain (AID 165);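 further: 0% = growth equal to vehicle treated cultures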; conditions: S. cerevisiae cln2 rad14 strain, stronger effect = higher value
How it was run: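 Yeast carrying cln2 and rad14 alterations (cell cycle control and DNA damage repair) were exposed to compounds. Growth inhibition was measured against vehicle-treated controls.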

[9] = NCI Yeast Anticancer Drug Screen. Data for the bub3 strain (AID 167); conditions: S. cerevisiae bub3 mutant strain, stronger effect = higher value
How it was run: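 Growth of a checkpoint-deficient yeast mutant is measured after compound exposure. Values represent inhibition relative to vehicle.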

[10] = NCI Yeast Anticancer Drug Screen. Data for the mlh1 strain (AID 171);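 further: 0% = growth of vehicle-treated control cultures of the same strain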; conditions: S. cerevisiae mlh1 strain growth inhibition, stronger effect = higher value
How it was run: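 Yeast carrying a defined genetic alteration in DNA damage repair or cell cycle control were exposed to test compounds. Growth inhibition was measured relative to vehicle-treated controls.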

[11] = NCI Yeast Anticancer Drug Screen. Data for the sgs1 strain (AID 173);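 further: 0% = growth of vehicle-only control cultures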; conditions: S. cerevisiae sgs1 mutant, stronger effect = higher value
How it was run: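 Yeast mutant strains carrying defined defects in DNA damage repair or cell cycle control were exposed to test compounds. Growth inhibition was scored against vehicle-treated controls.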

[12] = NCI Yeast Anticancer Drug Screen. Data for the mlh1 rad18 strain (AID 175); conditions: S. cerevisiae mlh1 rad18 strain growth inhibition, stronger effect = higher value
How it was run: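 Growth inhibition of the yeast strain was measured after compound exposure and expressed relative to vehicle-treated controls. The strain carries defined defects in DNA damage repair.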

[13] = at 5.0 µM (retest, dose inferred, filed as 0.5)
[14] = at 50.0 µM (retest, dose inferred, filed as 5.0)

Measured: growth inhibition

Oc1ccc(Br)cc1C=Nc1cccc(C(F)(F)F)c1
inactive: [1]; at 1.2 µM -2% | [1]; at 3.7 µM -7% | [1]; at 11.0 µM 9% | [2]; at 1.2 µM 0% | [2]; at 3.7 µM 4% | [2]; at 11.0 µM 10% | [2]; at 33.0 µM 30% | [2]; at 100.0 µM 64% | [3]; at 1.2 µM -2% | [3]; at 3.7 µM 21% | [4]; at 1.2 µM -28% | [4]; at 3.7 µM -20% | [4]; [13] 16% | [4]; at 11.0 µM 32% | [5]; at 1.2 µM 3% | [5]; at 3.7 µM -7% | [5]; [13] -17% | [5]; at 11.0 µM 59% | [6]; [13] 1% | [6]; [14] 63% | [7]; at 1.2 µM -4% | [7]; at 3.7 µM -1% | [7]; at 11.0 µM -1% | [7]; at 33.0 µM 1% | [7]; at 100.0 µM 25% | [8]; [13] 28% | [8]; at 50.0 µM 61% | [9]; at 1.2 µM -6% | [9]; at 3.7 µM -1% | [9]; [13] 42% | [9]; at 11.0 µM -5% | [9]; at 33.0 µM 0% | [9]; at 100.0 µM 28% | [10]; at 1.2 µM -1% | [10]; at 3.7 µM 17% | [10]; at 11.0 µM 68% | [11]; at 1.2 µM 14% | [11]; at 3.7 µM 10% | [11]; at 11.0 µM 65% | [12]; [13] 48% | [12]; at 50.0 µM 66.9%
active: [1]; at 33.0 µM 91% | [1]; at 100.0 µM 97% | [3]; at 11.0 µM 75% | [3]; at 33.0 µM 96% | [3]; at 100.0 µM 97% | [4]; at 33.0 µM 91% | [4]; [14] 92% | [4]; at 50.0 µM 70.5% | [4]; at 100.0 µM 97% | [5]; at 33.0 µM 97% | [5]; [14] 97% | [5]; at 50.0 µM 85.5% | [5]; at 100.0 µM 97% | [6]; at 50.0 µM 81.7% | [8]; [14] 86% | [9]; [14] 94% | [9]; at 50.0 µM 88.2% | [10]; at 33.0 µM 96% | [10]; at 100.0 µM 97% | [11]; at 33.0 µM 94% | [11]; at 100.0 µM 97% | [12]; [14] 97%
